Only some compounds are listed: those with a hit (about 7.8% of all), similar ones and a draw of the others.
HCMV inh: qHTS Assay for inhibitors of the human cytomegalovirus (HCMV) | AID 1259415, 2018 | activity change, negative = inhibition, % at 57.5 µM | HFF cells, HCMV-luciferase reporter, 72 h; hits give low values | 410,000 compounds, 4.5% hits; in the data active = activity change below about -60%; inconclusive = no clear call, values can overlap the other calls; inactive = above about -39%
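Luciferase read-out from HCMV-luciferase-infected HFFs (MOI 1 PFU/cell) 72 h post infection at 37C; compounds added after 16 h cell attachment; activity normalized between buffer-only basal and Salinomycin (10uM) inhibitor controls.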
VACV Venus inh: qHTS for Stage-Specific Inhibitors of Vaccinia Orthopoxvirus: Venus Reporter Primary qHTS. Vaccinia virus Venus reporter expression, fluorescence. 330,000 compounds, 0.46% hits. Potency, µM (top dose mostly 36.5 µM), for the others: at the highest dose activity change, negative = inhibition, usual class: inhibitors; calls by dose curve; tested in A549 cells; note: potency is the fitted concentration of half-maximal effect; nearly all actives have a fitted effect of over 30% in size
Marburg entry inh: qHTS for inhibitors of binding or entry into cells for Marburg Virus; AID 540276, 2011; Marburg virus pseudotyped entry inhibition, cell reporter; 300,000 compounds, 1.8% hits; Potency, µM (titrated, usually from 37.8 µM), for the others: at the highest dose activity change, negative = inhibition, usual class: inhibitors; calls by dose curve; tested in HEK293 cells; note: potency is the fitted concentration of half-maximal effect
LASV entry inh: qHTS for Inhibitors of binding or entry into cells for Lassa Virus. Lassa virus pseudotype entry inhibition, cell reporter. Potency, µM (titrated, usually from 37.9 µM), inactives show top-dose activity change, negative = inhibition, usual class: inhibitors. 300,000 compounds, 1.2% hits. AID 540256, 2011; calls by dose curve; tested in HEK293 cells; note: potency is the fitted concentration of half-maximal effect; nearly all actives have a fitted effect of over 50% in size
VACV mCherry inh: qHTS for Stage-Specific Inhibitors of Vaccinia Orthopoxvirus: mCherry Reporter Primary qHTS. Vaccinia virus mCherry reporter infection, fluorescence. Potency, µM (highest dose often 36.5 µM), for inactives: at the highest dose activity change, negative = inhibition, usual class: inhibitors. 310,000 compounds, 0.63% hits. AID 720579, 2013; calls by dose curve; tested in A549 cells; note: potency is the fitted concentration of half-maximal effect; nearly all actives have a fitted effect of over 35% in size
HCV inhibitor: qHTS Assay for Inhibitors of Hepatitis C Virus (HCV) | Huh7.5.1 HCVcc-Cre infection, luciferase reporter, 44 h | Potency, µM (doses to about 41.8 µM), inactives show top-dose activity change, negative = inhibition, hits mostly inhibitors | 340,000 compounds, 3.4% hits; active = well fitted inhibition curve with a large enough effect; inconclusive = small, poorly fitted or top-dose-only effect, or another doubt; inactive = no such curve, though single readings can be large or run the other way; note: potency is the fitted concentration of half-maximal effect
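Luciferase read-out (15 sec integration) after a 15 min room-temperature substrate step quantifies HCVcc-Cre infection. Cells, 1,000 per well, had compound added 4 h post-plating, then virus at ~0.5 moi, and were cultured 44 h.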
An asterisk follows results filed as active; [ ] = another dose, or the depositor's remark. % is set by controls: 0 for no effect and ±100 for the full control effect.

Screening CCOC(=O)c1cnc(N2CC2)nc1N returned HCMV inh -68*, VACV Venus inh 15%, Marburg entry inh 10µM*, LASV entry inh inconclusive, VACV mCherry inh inactive and HCV inhibitor -8%.
Cc1ccccc1-c1nnnn1C1CCS(=O)(=O)C1 (centres undefined) was read as HCMV inh -67* and HCV inhibitor 13%.
COc1ccc(-c2nnc(SCC(=O)Oc3cc(C)ccc3C)o2)cc1 was read as HCMV inh -4, VACV Venus inh -18%, Marburg entry inh -21%[46.1 µM], LASV entry inh 12%[46.1 µM] and VACV mCherry inh inactive.
Screening O=C(Nc1ccc2oc(-c3cccnc3)nc2c1)c1cccnc1 returned HCMV inh 5, Marburg entry inh 0%, LASV entry inh 2% and HCV inhibitor -2%.
For CN(C)c1ccc(/C=C2\C(=O)Nc3ccccc32)cc1 the results were VACV Venus inh -19%, Marburg entry inh 2µM*, LASV entry inh inconclusive and VACV mCherry inh -12%.
For CCc1ccc(N(CC)C(=O)Cn2c(=O)oc3ccccc32)cc1 the results were HCMV inh -10, VACV Venus inh -17%, Marburg entry inh -1%[46.1 µM], LASV entry inh 32%[46.1 µM] and VACV mCherry inh -15%.
CC(C)(C)c1cc(/C=C(\C#N)C(N)=S)cc(C(C)(C)C)c1O was read as VACV Venus inh inconclusive, Marburg entry inh 9.2µM*, LASV entry inh 2.3µM* and VACV mCherry inh inconclusive.
CCOC(=O)c1c(C2CC2)csc1NC(C)=O was read as HCMV inh -65*, VACV Venus inh -10%, Marburg entry inh -25%, LASV entry inh -3%, VACV mCherry inh -19% and HCV inhibitor inconclusive.
Screening O=C(CN(c1cc(C(F)(F)F)ccc1Cl)S(=O)(=O)c1ccccc1)NCCc1ccccc1 returned HCMV inh -70*, VACV Venus inh -20%, Marburg entry inh -6%[46.1 µM], LASV entry inh -2%[46.1 µM] and VACV mCherry inh -16%.
For O=C(Nc1ccc(Oc2ccc3nc(NC(=O)c4ccccc4)[nH]c3c2)cc1)Nc1cc(C(F)(F)F)ccc1F the results were LASV entry inh 6.3µM*.
Screening CC(=O)Nc1nnc(SCC(=O)NCC2CCCO2)s1 (centres undefined) returned HCMV inh 39, VACV Venus inh -12%, Marburg entry inh -7%, LASV entry inh -7%, VACV mCherry inh inactive and HCV inhibitor 19%.
`COC(=O)C1=C(C)N(Cc2ccccc2)C(=NCc2ccc(OC)cc2)N[C@H]1c1cccc(F)c1` gave HCMV inh inconclusive, VACV Venus inh inconclusive, VACV mCherry inh inconclusive and HCV inhibitor -27%.
`CC(=O)c1ccc(N2CCN(S(=O)(=O)c3ccc(-c4cc(C(F)(F)F)on4)s3)CC2)cc1` gave HCMV inh -16, VACV Venus inh -13%, LASV entry inh 5%[46.1 µM] and VACV mCherry inh -14%.
Screening COc1cccc(NC(=O)c2ccc3nc(Cc4ccccc4)oc3c2)c1 returned HCMV inh -94*, VACV Venus inh -18%, LASV entry inh -16%[46.1 µM] and VACV mCherry inh -13%.
For NC(COCc1ccccc1)c1csc(Nc2ncccn2)n1 (centres undefined) the results were HCMV inh 31, VACV Venus inh -11% and VACV mCherry inh inactive.
COc1cc(/C=C/c2nc3ccccc3c(=O)n2-c2ccccc2O)ccc1O was read as HCMV inh -83*, VACV Venus inh 20%, Marburg entry inh inconclusive, LASV entry inh inconclusive, VACV mCherry inh inconclusive and HCV inhibitor inconclusive.
